Most compounds without a hit are left out; they make up all but 12% or so of the library.
PLK1 PBD block: qHTS for Inhibitors of PLK1-PDB (polo-like kinase 1 - polo-box domain): Primary Screen. Serine/threonine-protein kinase PLK1 (Homo sapiens), P53350. Potency, µM, for inactives: max response, negative = inhibition, most hits filed as inhibitors. Plk1 PBD binding of FITC phosphopeptide, fluorescence polarization. actives 2.8% (n = 360,000). AID 720504, 2013; further: series mostly up to about 57 µM; on the % scale 0 is the no-effect control and ±100 the full control effect; nearly all actives have a fitted effect of over 65% in size
Target sequence (P53350 whole entry, looked up, the tested form may be a part): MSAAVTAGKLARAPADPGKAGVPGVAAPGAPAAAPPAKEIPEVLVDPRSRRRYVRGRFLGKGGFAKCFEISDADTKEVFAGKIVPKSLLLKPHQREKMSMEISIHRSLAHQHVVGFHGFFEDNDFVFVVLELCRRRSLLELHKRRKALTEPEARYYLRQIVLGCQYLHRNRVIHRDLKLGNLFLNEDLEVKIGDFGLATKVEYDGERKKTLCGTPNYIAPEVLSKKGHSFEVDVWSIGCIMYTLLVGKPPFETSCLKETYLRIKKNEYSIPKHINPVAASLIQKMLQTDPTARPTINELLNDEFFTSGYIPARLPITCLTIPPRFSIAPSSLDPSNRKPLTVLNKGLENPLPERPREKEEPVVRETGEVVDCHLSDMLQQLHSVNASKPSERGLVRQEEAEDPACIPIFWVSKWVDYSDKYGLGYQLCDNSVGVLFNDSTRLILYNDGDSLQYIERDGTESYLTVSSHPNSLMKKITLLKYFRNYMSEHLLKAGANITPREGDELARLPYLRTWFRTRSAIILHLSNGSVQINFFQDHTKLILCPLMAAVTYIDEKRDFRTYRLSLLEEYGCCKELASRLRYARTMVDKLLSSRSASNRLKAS
JMJD2A Tudor inh: qHTS Assay for Inhibitors of JMJD2A-Tudor Domain; Potency, µM (highest dose often 114 µM), for the others: at the highest dose activity change, negative = inhibition, usual class: inhibitors; Lysine-specific demethylase 4A (Homo sapiens), O75164; actives 4.4% (n = 390,000); AlphaScreen JMJD2A-Tudor / H3K4me3 peptide binding; further: on the % scale 0 is the no-effect control and ±100 the full control effect; nearly all actives have a fitted effect of over 50% in size
HP1b binding inh: HTS for Inhibitors of HP1-beta Chromodomain Interactions with Methylated Histone Tails. Potency, µM (top dose mostly 114 µM), for inactives: top-dose activity change, negative = inhibition, most hits filed as inhibitors. Chromobox protein homolog 1 (Homo sapiens), P83916. AID 540317, 2011. AlphaScreen HP1-beta / biotin-H3K9me3 peptide binding. actives 0.56% (n = 390,000); further: nearly all actives have a fitted effect of over 70% in size
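AlphaScreen: HP1-beta (50 nM) preformed 30 min with biotin-H3(1-18)K9me3 peptide (50 nM) in PBS pH 7.4, 0.01% Tween-20. Compound added for 30 min at RT, then streptavidin donor/nickel chelate acceptor beads (10 ug/mL) for 30 min.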
BAZ2B block: qHTS Assay for Inhibitors of BAZ2B. Bromodomain adjacent to zinc finger domain protein 2B (Homo sapiens), Q9UIF8. AlphaScreen BAZ2B-H3K14Ac peptide displacement. Potency, µM (top dose mostly 114 µM), without a hit: top-dose activity change, negative = inhibition, most hits filed as inhibitors. actives 4.4% (n = 360,000); further: on the % scale 0 is the no-effect control and ±100 the full control effect; nearly all actives have a fitted effect of over 60% in size
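Compounds, titrated to a top concentration of 110 uM, were incubated 30 min at room temperature with preformed BAZ2B/acetyl-K14 H3 peptide complex (50 nM each). Proximity signal was measured by AlphaScreen after 20 min with beads.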
Sfp PPTase inh: qHTS Assay for Inhibitors of Bacillus subtilis Sfp phosphopantetheinyl transferase (PPTase); Potency, µM, without a hit: largest response in the series, negative = inhibition, actives largely listed as inhibitors; actives 3.5% (n = 310,000); 4'-phosphopantetheinyl transferase ffp (Bacillus subtilis), Q9F4F7; AID 1490, 2009; Biochemical Sfp PPTase activity, qHTS;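 further: the enzyme is Sfp with the accession as filed and its product quenches rhodamine fluorescence; 0% = enzyme reaction without inhibitor and -100% = no enzyme wells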
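Buffer: 50 mM Hepes-Na pH 7.6, 10 mM MgCl2, 0.01% Nonidet P-40, 0.01% BSA. Enzyme 15 nM, pre-exposed to compound 15 min; substrates then added and fluorescence change tracked over 30 min.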
G9a inh: qHTS Assay for Inhibitors of Histone Lysine Methyltransferase G9a. Histone-lysine N-methyltransferase EHMT2 (Homo sapiens), Q96KQ7. G9a H3K9 monomethylation, AlphaScreen, 2 h. Potency, µM (series often up to 102 µM), for inactives: at the highest dose activity, negative = inhibition, actives largely listed as inhibitors. actives 8.8% (n = 350,000). AID 504332, 2011; further: on the % scale 0 is the no-effect control and ±100 the full control effect; nearly all actives have a fitted effect of over 75% in size
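Signal arises when biotinylated H3K9 peptide, once monomethylated, bridges streptavidin donor and antibody-captured acceptor beads. Enzyme at 20 nM was preincubated 15 min with test compounds; peptide 500 nM and SAM 20 uM then reacted for 2 h.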
Active calls of the source: *; ? = inconclusive; . = no result given; ! = a repeat was not active; [ ] = remark or other dose. The call rests on the fitted dose curve; in most records, active means well fitted curve in the direction sought with a large enough effect; inconclusive means small, poorly fitted or top-dose-only effect, or another doubt; inactive means no such curve, though single readings can be large; an effect the other way counts as inactive or inconclusive. Potency means the concentration at half of the fitted maximal effect.

SMILES	PLK1 PBD block	JMJD2A Tudor inh	HP1b binding inh	BAZ2B block	Sfp PPTase inh	G9a inh
C=CCn1cc(C=C2C(=O)N(C)C(=O)N(C)C2=O)c2ccccc21	-6%	-11%	43%	5%	-5%	-3%
Cc1c(C)n(O)c2ccc3nonc3c12	19µM*	-14%	14%	-13%	-11%	?
COCCCNC(=O)c1c(NC(=O)c2ccccc2Cl)n(Cc2ccccc2)c2nc3ccccc3nc12	14%	-2%	23%	11%	16%	-46%
C/C=C(\C)CN1CCN(c2ccccc2F)CC1	-7%	3.2µM*	?	?	-18%	?
Cc1c(C=O)c2ccccc2n1Cc1ccccc1	-10%	-17%	32%	-6%[57.1 µM]	-2%	.
COc1ccc(NC2CC(=O)N(C(C)C)C2=O)cc1 (configuration not stated)	-10%	-20%	27%	-27%	6%	22µM*
O=c1[nH]c(=S)[nH]c(O)c1N=Nc1ccc(OC(F)F)cc1	-4%	-18%	35%	-18%	-4%	-42%
CN1C(=O)C(=Cc2ccc(N(C)C)c([N+](=O)[O-])c2)C(=O)N(C)C1=O	.	.	.	14%	56µM*	117%[59 µM]
Cc1ccc(Cl)cc1N1CCN(C(=O)C2CCN(Cc3nc(-c4ccc(Cl)cc4)oc3C)CC2)CC1	.	?	-16%	8.9µM*	.	?
Cc1ccccc1O	-8%	-10%	24%	.	.	.
O=C1NC(=S)SC1=Cc1ccc(N(CCCl)CCCl)cc1	54%	32µM*	?	.	.	.
O=S(=O)(c1ccc(O)cc1)c1ccc(O)cc1	-2%	-12%	34%	0%	11%	-3%
COc1cc2[nH]c(=O)n(CCCCCC(=O)N3CCN(c4cccc(C(F)(F)F)c4)CC3)c(=O)c2cc1OC	.	?	-2%	-13%	.	-28%[59 µM]
C[N+]1([O-])[C@H]2CC[C@H]1CC(OC(=O)[C@@H](CO)c1ccccc1)C2 (some centres not stated)	.	.	.	.	-6%	10%[59 µM]
COc1ccc(-n2c(O)c(/C=C3\C=Nc4ccc(Br)cc43)c(=O)[nH]c2=O)cc1	1.1µM*	-13%	9%	-12%	-19%	-15%
CCOC(=O)[C@]12Cc3cc(OC)ccc3[C@H]1N(C1CCCCC1)C(=O)c1ccccc12	3µM*	.	.	.	.	.
c1ccc(CN2CCc3nc4ccccc4cc3C2)cc1	-8%	-17%	21%	-17%	8%	10%
CCCCc1ccc(NC(=O)c2ccc3c(c2)CCN3S(=O)(=O)CC)cc1	.	?	-1%	?	.	?
CN1CCC[C@@H]1c1cccnc1	.	.	.	.	22%	-43%[59 µM]
O=c1[nH]c(=O)n(CCc2ccc(F)cc2)c(O)c1C=NCc1ccc2c(c1)OCO2	0%	-13%	24%	12%	?	-11%[59 µM]
CN(C)c1ccc(CN2CCc3nc(N4CCN(c5ccccn5)CC4)ncc3C2)cc1	.	35µM*	28µM*	25µM*	.	?
Cc1ccc2c(c1)CC1(CN2C)C(=O)NC(=O)N(c2cccc(C)c2C)C1=O (configuration not stated)	-24%	-15%	49%	-2%	-8%	7.9µM*
NCC(O)c1cc(O)c(O)cc1F (configuration not stated)	1%	10µM*	?	1%	.	9.5µM*!
C[n+]1c(-c2ccccc2)c2cc(N)ccc2c2ccc(N)cc21	-22%	?	-21%	40µM*	-6%	?

High-throughput results: PubChem, National Center for Advancing Translational Sciences (NCATS)
